# PrPC surface inh – cell surface PrPC inhibition, primary TR-FRET screen; P04156; TR-FRET read-out; inhibition, % at 13.8 µM; actives 0.43% (n = 370,000); AID 720596; in the data active = inhibition above about 24%; also: 0% = median of the test wells and 100% = reference compound wells
# Y pestis TopoI – inhibitors of Yersinia pestis topoisomerase I; activity, % at 10 µM; actives 0.064% (n = 360,000); Y. pestis Topo-I cleavage product accumulation, plate reader; in the data active = activity above about 50%, passing the limit was not always enough
# TcdB inh – inhibitors of Clostridioides difficile toxin B glycohydrolase | P18177 | TcdB glycohydrolase enzymatic assay, plate reader | inhibition, % at 9.99 µM | actives 0.24% (n = 350,000) | AID 652162
# GDH-TPI counter-1 – inhibits GDH-TPI coupling enzymes, artifact for Mtb FBA screen; inhibition, % at 4.8 µM; GDH-TPI coupled enzyme counterscreen, NADH absorbance; actives 1.2% (n = 360,000); in the data active = inhibition above about 30%;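 also: 0% = DMSO wells and 100% = wells lacking the enzyme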
# Mtb FBA inh – Mtb fructose-bisphosphate aldolase inhibition; actives 2.3% (n = 360,000); AID 588726; P9WQA3; inhibition, % at 1 µM; purified M. tuberculosis FBA, fluorescence read-out; in the data active = inhibition above about 27%;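 also: 0% = vehicle and 100% = reference inhibitor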
# Mtb FBA confirm – confirmation of M. tuberculosis fructose-bisphosphate aldolase inhibitors; AID 651616; purified M. tuberculosis FBA, fluorescence read-out; inhibition, % at 1 µM; actives 78% (n = 5,600); shares compounds with Mtb FBA inh; in the data active = inhibition above about 27%;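 also: 0% = vehicle wells and 100% = reference inhibitor wells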
# GDH-TPI counter-2 – GDH-TPI inhibition counter-screen for FBA inhibitors. shares compounds with Mtb FBA inh. GDH-TPI coupled enzyme counterscreen, fluorescence. inhibition, % at 1 µM. actives 81% (n = 5,600). AID 652141
# GDH-TPI DR – counter-screen for M. tuberculosis FBA inhibitors: GDH-TPI dose response; shares compounds with Mtb FBA inh; GDH-TPI coupled enzyme assay, fluorescence, artifact counterscreen; IC50, µM; actives 79% (n = 170); AID 652145; call rule not given here
# * marks the source's active call; other numbers are inactive results; x = no result shown; + = active, no number. This is a sample that favours compounds with a hit; in the whole collection about 3.2% have one here. Rule as the data show it, unless noted: active = inhibition above about 10%; inactive = the rest.
SMILES,PrPC surface inh,Y pestis TopoI,TcdB inh,GDH-TPI counter-1,Mtb FBA inh,Mtb FBA confirm,GDH-TPI counter-2,others
C[C@@H]1CN([C@H](C)CO)C(=O)c2cc(NC(=O)Nc3ccccc3)ccc2O[C@@H]1CN(C)S(=O)(=O)c1ccccc1,x,x,1.0,x,x,x,x,
Cn1c(=O)n(Cc2ccc(F)cc2)c(=O)c2c1nc1n2CCCN1C1CCCCC1,7.2,-9.4,x,1.2,29.2*,153.6*,147.3*,
COc1ccccc1NC(=O)N1CCCCN2[C@@H](CO)[C@@H](c3ccc(C#CC4CC4)cc3)[C@@H]2C1,x,x,-0.8,x,x,x,x,
COc1ccc2oc(=O)c(C(=O)NC(C)c3ccccc3)cc2c1 (configuration not stated),-8.9,4.4,1.4,11.8,43.8*,141.6*,86.8*,
Cc1noc(C)c1S(=O)(=O)N(C)C[C@H]1OCCCC[C@H](C)Oc2ccc(NC(=O)NC(C)C)cc2C(=O)N([C@@H](C)CO)C[C@@H]1C,x,x,0.3,x,x,x,x,
Cc1noc(C)c1S(=O)(=O)Nc1ccc2c(c1)C(=O)N([C@@H](C)CO)C[C@H](C)[C@@H](CN(C)S(=O)(=O)c1ccc(Cl)cc1)OCCCC[C@@H](C)O2,x,x,-0.4,x,x,x,x,
CN1[C@@H]2c3ccc(-c4ccc(F)cc4)c(=O)n3C[C@@H]2[C@@H](CO)[C@@H]1C(=O)NCCN1CCCCC1,x,x,-1.8,x,x,x,x,
CCNc1oc(/C=C/c2ccc(OCC)cc2)nc1C#N,-3.0,9.8,1.8,16.9,29.4*,85.6*,70.8*,
Cc1nnc(NC(=O)c2ccco2)s1,8.0,-3.1,0.8,10.1,5.2,x,x,
COCC(=O)N(C)C[C@H]1Oc2cc(-c3ccccc3F)ccc2S(=O)(=O)N([C@@H](C)CO)C[C@H]1C,x,x,-10.3,x,x,x,x,
CC1=CC=CC2=NC(=O)CC(C)(C(=O)N(CC(=O)NC3CCCC3)c3ccccc3C)N12 (configuration not stated),-1.0,3.7,x,4.3,110.1*,121.0*,95.3*,
Cn1c(=O)c2nc(Cl)c(-c3ccccc3)nc2n(C)c1=O,-62.4,-0.6,0.4,8.1,33.3*,151.6*,105.2*,
CC(C)NC(=O)Nc1ccc2c(c1)C(=O)N([C@@H](C)CO)C[C@@H](C)[C@H](CN(C)C(=O)c1ccccc1)OCCCC[C@@H](C)O2,x,x,0.6,x,x,x,x,
COCCCNC(=O)/C(C#N)=C/c1c(N2CCN(c3ccccc3)CC2)nc2ccccn2c1=O,-23.2,14.6,0.7,6.0,91.3*,112.3*,121.3*,
CNC[C@H]1Oc2ccc(NC(=O)Nc3cccc4ccccc34)cc2C(=O)N([C@H](C)CO)C[C@H]1C,x,x,0.3,x,x,x,x,
Cc1ccc(/C=N/NC(=O)c2cc(-c3ccccc3)nc3ccccc23)o1,1.8,-3.8,0.8,22.3,-0.6,x,x,
O=[N+]([O-])c1ccc2c(c1)nc1n2CCN(c2ccccc2)C1,-21.9,-2.6,1.0,2.9,-2.3,x,x,
CCOC(=O)Cc1cc(=O)n2[nH]c(-c3ccccc3)cc2n1,x,-8.9,2.0,3.9,22.2,x,x,
C[C@H]1CN([C@@H](C)CO)C(=O)c2cc(C3=CCCCC3)cnc2O[C@@H]1CN(C)C(=O)Cc1cccnc1,x,x,2.4,x,x,x,x,
CCc1nnc(NC(=O)CSc2nc(C)c3c(c2C#N)CCCC3)s1,x,29.4,0.5,8.1,55.6*,4.0,0.7,
Cc1ccc(S(=O)(=O)Nc2ccc3c(c2)C(=O)N([C@H](C)CO)C[C@@H](C)[C@@H](CN(C)S(=O)(=O)c2cccs2)OCCCC[C@H](C)O3)cc1,x,x,0.8,x,x,x,x,
COc1ccc(S(=O)(=O)N(CCCN2CCCC2=O)Cc2cc3c(C)cc(C)cc3[nH]c2=O)cc1,-9.0,3.9,x,28.6,32.6*,13.3,7.9,GDH-TPI DR=>10
O=C(CCN1C(=O)NC2(CCCC2)C1=O)Nc1ccc(-c2nc3ccccc3s2)cc1,-2.2,2.2,0.9,26.5,40.0*,173.9*,119.2*,
CCOc1cc(C2Nc3ccccc3NC3=C2C(=O)CC(C)(C)C3)ccc1O (configuration not stated),-2.2,3.0,-1.5,6.5,2.8,x,x,
COc1ccc(S(=O)(=O)Nc2ccc3c(c2)C(=O)N([C@H](C)CO)C[C@H](C)[C@H](CN(C)C(=O)Nc2ccccc2)OCCCC[C@H](C)O3)cc1,x,x,-8.9,x,x,x,x,
SMILES,PrPC surface inh,Y pestis TopoI,TcdB inh,GDH-TPI counter-1,Mtb FBA inh,Mtb FBA confirm,GDH-TPI counter-2,others
COCCN1CN(S(=O)(=O)c2cccc(Cl)c2)c2nc3ccccc3nc21,3.0,18.0,0.0,26.6,29.4*,53.7*,30.0*,
O=c1[nH]c2ccccc2nc1N1CCOCC1,2.4,-9.5,x,25.9,-2.0,x,x,
CCCCNC(=O)c1ccc2c(OCC)n(CCCC)nc2c1,3.1,-5.2,1.4,-2.6,65.0*,93.1*,60.9*,
COc1ccc(/C=N/NC(=O)c2cccc([N+](=O)[O-])c2)c2ccccc12,3.1,-8.7,-0.4,-0.7,3.0,x,x,
CN(CCNC(=O)c1c[nH]c2c1ccc1ccccc12)CCNC(=O)c1c[nH]c2c1ccc1ccccc12,2.6,-25.9,-1.3,21.6,29.5*,193.4*,173.0*,
COc1ccc(N2CCN(C(=O)c3cc4c(s3)-c3ccccc3OC4)CC2)cc1,-4.3,1.1,0.1,12.5,4.5,x,x,
COc1ccc2ccc(=O)oc2c1,-7.2,-0.1,0.7,15.7,67.8*,88.1*,82.1*,
Cn1ccc2c(-c3ccc4c(c3)OCCO4)cc3c(c21)C1CCC3O1 (configuration not stated),2.9,x,1.8,x,109.0*,1.0,-4.3,
Cc1cc(N2CCOCC2)nc2cc(O)ccc12,5.9,9.3,2.2,14.1,32.5*,86.8*,69.6*,
c1ccc2c(c1)ccc1[nH]c3c(c12)CCCC3,-2.3,-20.0,-1.3,10.6,42.8*,75.2*,68.5*,
O=S(=O)(c1ccc(-c2ccccc2)cc1)N1CCN(Cc2cccc(OCCO)c2)CC1,x,x,-1.0,x,x,x,x,
O=C(NCC[C@H]1CC[C@H](NC(=O)C2CCOCC2)[C@@H](CO)O1)Nc1ccc(Cl)cc1,x,x,-0.6,x,x,x,x,
Clc1ccc(Cn2cc(/C=N/n3cnnc3)c3ccccc32)c(Cl)c1,6.5,16.3,x,10.2,2.0,x,x,
Cc1cn2c(nc(=O)c3cccnc32)s1,2.3,2.3,x,15.4,36.3*,107.1*,86.7*,
CN(C)CCCn1c2c3ccccc3ccc2c2oc(=O)c3ccccc3c21,4.1,-36.1,1.3,6.0,27.0*,+,+,
COc1ccc(-c2cc3ccc(OC)cc3cn2)cc1,-1.6,-1.8,0.5,0.9,46.5*,0.1,-2.9,
COC(=O)C1=CN(Cc2ccc(OC)cc2)C=C(C(=O)OC)C1c1cccs1,5.8,10.5,0.2,-2.4,70.5*,6.6,7.2,
C[C@H](O)C(=O)C1=Nc2c(nc(N)[nH]c2=O)NC1,-0.2,0.9,0.5,18.8,27.0*,40.8*,33.1*,
Cn1nc(-c2ccc(Cl)cc2)c2cc(C(=O)NCCCN3CCOCC3)sc21,x,-3.0,x,15.9,29.3*,67.3*,55.8*,

# Screening results: PubChem BioAssay, several laboratories
